AmpC inh detg: AmpC beta-lactamase inhibition with detergent present. 0.041% of 370,000 active. AmpC hydrolysis of nitrocefin, absorbance 480 nm, 0.01% Triton. AID 485294. Potency, µM (series often up to 114 µM), for the others: at the highest dose activity change, negative = inhibition, hits mostly inhibitors;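 note: 0% = no-compound wells and -100% = no-enzyme wells; nearly all actives have a fitted effect of over 25% in size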
Target sequence (P00811 whole entry, looked up): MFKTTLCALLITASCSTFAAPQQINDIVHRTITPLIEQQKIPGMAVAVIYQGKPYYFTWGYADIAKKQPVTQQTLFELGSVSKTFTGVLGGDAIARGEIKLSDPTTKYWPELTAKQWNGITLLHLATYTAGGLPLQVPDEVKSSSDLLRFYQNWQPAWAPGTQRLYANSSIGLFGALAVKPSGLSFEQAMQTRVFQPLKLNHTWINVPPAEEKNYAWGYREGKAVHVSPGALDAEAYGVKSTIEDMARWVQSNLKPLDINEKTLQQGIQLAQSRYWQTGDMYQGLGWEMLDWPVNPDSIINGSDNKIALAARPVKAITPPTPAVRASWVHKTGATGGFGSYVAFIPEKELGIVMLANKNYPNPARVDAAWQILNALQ
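20 mM phosphate pH 7.0 + 0.01% (detergent screen) or 0.0001% Triton X-100; 5.3 nM AmpC reagent; cpd preinc 15 min RT; nitrocefin (800 uM stock) to start; A480 q20 s × 4 min; Activity was normalised to no-enzyme and no-compound control wells.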
AmpC no deterg: inhibitors of E. coli AmpC beta-lactamase without detergent | P00811 | AmpC nitrocefin hydrolysis, absorbance 480 nm, 0.0001% Triton | Potency, µM (highest dose often 57.1 µM), for inactives: top-dose activity change, negative = inhibition, actives largely listed as inhibitors | 0.52% of 330,000 active;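 note: plate controls were no compound for no effect and no enzyme for full effect; nearly all actives have a fitted effect of over 20% in size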
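20 mM phosphate pH 7.0 + 0.01% (detergent screen) or 0.0001% Triton X-100; 5.3 nM AmpC reagent; cpd preinc 15 min RT; nitrocefin (800 uM stock) to start; A480 q20 s × 4 min; Activity was normalised to no-enzyme and no-compound control wells.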
Marburg entry inh: Marburg virus entry inhibition. Marburg virus pseudotyped entry inhibition, cell reporter. Potency, µM (highest dose often 37.8 µM), without a hit: at the top dose activity change, negative = inhibition, hits mostly inhibitors. 1.8% of 300,000 active; calls by dose curve; tested in HEK293 cells
Lassa entry inh: blocks Lassa virus binding to or entry into cells; Lassa virus pseudotype entry inhibition, cell reporter; Potency, µM (highest dose often 37.9 µM), inactives show at the top dose activity change, negative = inhibition, most hits filed as inhibitors; 1.2% of 300,000 active; calls by dose curve; tested in HEK293 cells; note: nearly all actives have a fitted effect of over 50% in size
AMA1-RON2 inh: AMA1-RON2 (P. falciparum) interaction inhibition. Potency, µM (highest dose often 58.2 µM), inactives show at the top dose activity change, negative = inhibition, hits mostly inhibitors. 0.2% of 360,000 active. AlphaScreen AMA1-biotinylated RON2 peptide binding;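 note: 0% = vehicle wells and -100% = peptide control; nearly all actives have a fitted effect of over 45% in size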
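AMA1 (3D7) with his tag at 25 nM final met compounds first, then biotinylated RON2 peptide at 25 nM; detection used donor plus acceptor beads, 10 µg/mL apiece, read by AlphaScreen after 30 min at room temperature.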
The depositor's hits bear a star; ? = inconclusive; / = no result shown; ! = not confirmed by another sample; [ ] = dose if it differs, or a comment. Most compounds without a hit are left out; they make up all but 2.3% or so of the library. Unless noted, calls come from the whole dose curve; as a rule, active = well fitted curve in the direction sought with a large enough effect; inconclusive = small, poorly fitted or top-dose-only effect, or another doubt; inactive = no such curve, though single readings can be large; an effect the other way counts as inactive or inconclusive. Unless noted, % is set by controls: 0 for no effect and ±100 for the full control effect; potency is the fitted concentration of half-maximal effect.

SMILES	AmpC inh detg	AmpC no deterg	Marburg entry inh	Lassa entry inh	AMA1-RON2 inh
C#CCCCO/N=C1\C[C@@H](O)[C@@H](O)[C@@H]2[C@@H]3C(=O)N(C(C)(C)C)C(=O)[C@@H]3CC[C@H]12	/	/	12%[14.2 µM]	/	/
S=c1sscc1-c1ccccc1	/	/	0%[46.1 µM]	15%[46.1 µM]	20µM*
O=C(NCc1ccco1)c1ccc2c(c1)C(=O)c1ccccc1-2	0%	-16%	?	23µM*	-4%
CCOC(=O)C1(CC2CC2)CCN(Cc2ccc(OC)cc2F)CC1	-9%	9%	10µM*	?	-7%
O=C(Nc1cccc(S(=O)(=O)c2cccc(NC(=O)C3CC3)c2)c1)C1CC1	3%	-30%	?	21µM*	5%
N#CC1=C(N)Oc2cc(Nc3ccccc3)ccc2C1c1ccncc1 (stereo not given)	-6%	-27%	18µM*	?	30%
Brc1csc(/C=N/Nc2nc3ccccc3s2)c1	-6%	-38%	?	?	-2%
NC(=O)c1ccc(NC(=O)COC(=O)c2c3c(nc4ccccc24)/C(=C\c2cccs2)CCC3)cc1	-3%	3.2µM*	?	?	-3%
Cc1ccc(C)c(S(=O)(=O)N2CCN(Cc3ccc(O)c4ncccc34)CC2)c1	-9%	-7%	7.3µM*	9.2µM*	30%
c1ccc(Nc2nc(NCc3ccco3)c3ccccc3n2)cc1	-1%	-41%	?	13µM*	-25%
O=S(=O)(c1ccc(-c2ccccc2)cc1)N1CCCCC1	-13%	-11%	5%	-14%	-14%
CCN(CC)CCOc1ccc2c(c1)C(=NO)c1cc(OCCN(CC)CC)ccc1-2	?	4%	2.6µM*	10µM*	-4%
Cc1ccc(NC(=S)NCc2ccccc2)cc1[N+](=O)[O-]	-10%	-39%	7.1µM*	16µM*	13%
COc1ccc(-c2nc(C#N)c(N3CCCCCC3)o2)cc1	9%	7.1µM*	?	-4%	-5%
O=C(Nc1nc2ccc(F)cc2s1)c1nc(S(=O)(=O)Cc2ccccc2)ncc1Cl	21%	/	-10%[46.1 µM]	4.5µM*	/
N=C1SC(c2ccccc2)C(=O)N1c1ncc(Cc2ccccc2Cl)s1 (stereo not given)	-12%	16µM*	-12%	2%	74%
N#C/C(=C\c1ccc(-c2ccc(Cl)c(C(=O)O)c2)o1)c1nc2ccccc2[nH]1	1%	-23%	10%[46.1 µM]	-1%[46.1 µM]	/
N#CCc1ccc(NC(=O)/C=C/c2ccc([N+](=O)[O-])o2)cc1	-8%	-45%	?	7.9µM*	-1%
COCCOC(=O)C1=C(C)NC(C)=C(C(=O)OC(C)C)C1c1cccc([N+](=O)[O-])c1 (stereo not given)	?	75%	5.6µM*!	?	-4%
Cc1c(C(=O)N2CCCCCC2)c(S(=O)(=O)N(Cc2ccccc2)C(C)(C)C)c(C)n1C	22%	/	/	-18%[46.1 µM]	/
Cc1onc(-c2ccccc2)c1C(=O)Nc1cc(C(F)(F)F)ccc1N1CCOCC1	2%	80%	?	?	-9%
CC1CCC(C(C)C)C(OC(=O)Cn2c(-c3ccc(F)cc3)[n+](C)c3ccccc32)C1 (stereo not given)	-12%	94%	?	?	-11%
Cc1ccccc1CN1CCN(CC(=O)NCc2ccccc2Cl)C1=O	-2%	/	/	0%[46.1 µM]	/
CC#CCN1C(=O)NC(c2ccccc2)C(C(=O)OCC)=C1c1ccccc1 (stereo not given)	/	/	7%[14.2 µM]	/	/
COCCNC(=O)Cn1c(=O)n(CCCC(=O)NCc2ccc3c(c2)OCO3)c(=O)c2sccc21	-10%	0%	?	4.5µM*	6%
SMILES	AmpC inh detg	AmpC no deterg	Marburg entry inh	Lassa entry inh	AMA1-RON2 inh
CC(C)CNC(=O)C(=O)Nc1ccc2c(c1)N(S(=O)(=O)c1cccs1)CCC2	-16%	-6%	3.2µM*	?	-10%
O=C(c1cccs1)N1CCc2c([nH]c3ccccc23)C1c1ccccn1 (stereo not given)	-3%	21%	/	/	1%
Cc1[nH]c2ccccc2c1/C=N/NC(=O)c1cc(-c2cccs2)[nH]n1	0%	-17%	-36%	-21%	13%
Cc1cccc(N2CCN(C(=O)C3CCN(c4ncnc5c4nc4n5CCCCC4)CC3)CC2)c1C	8%	81%	/	?	-3%
C/C(=N\Nc1ccc(Cl)c(Cl)c1)c1ccc(-n2ccnc2)cc1	0%	14µM*	?	?	-16%
COC(=O)[C@@]1(Cc2ccccc2)[C@@H]2C(=CC(=O)[C@H]2CC(=O)C(=O)N(C)C)CN1C(=O)c1ccccc1	?	204%	21µM*	?	-1%
